Assay outcomes deposited in PubChem BioAssay by several laboratories.
AI-2 QS mod – Vibrio harveyi AI-2 quorum sensing modulators, primary screen, JMH597 strain, luminescence/OD600 ratio. Vibrio harveyi JMH597 AI-2 luminescence/OD600 ratio, 9 h; active compounds read low; strain lacks LuxN and CqsS sensors; 0 = neutral-control median. 300,000 tested, 0.4% active. activity change, % at 7.5 µM; in the data active means activity change below about -75%, passing the limit was not always enough;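 further: luminescence divided by OD600 gain over 9 h not by final OD600 alone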
E coli growth-1 – E. coli V3065 growth inhibition, primary screen, counter-screen for AddAB inhibitor project, absorbance, OD600. 18 h. inhibition, % at 11.9 µM. 330,000 tested, 0.27% active. AID 449728, 2010;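 active means inhibition above the campaign's mean inhibition across all tested compounds plus 3 SD, cut at about 9.9% in these data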;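 further: uninfected addAB+ strain grown without phage in ampicillin broth; 0% = DMSO wells and 100% = ciprofloxacin 0.95 µg/ml wells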
E coli growth-2 – E. coli growth inhibition, primary screen, OD600. Escherichia coli growth, 23 h; active compounds read low. OD600 absorbance (test concentration not listed). 330,000 tested, 0.21% active. AID 1053175, 2014;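 active means OD600 absorbance below the run mean of sample wells minus 3.6 SD, in any replicate, cut at about 0.56 in these data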
Tat transport – E. coli Tat export inhibitors, primary screen, MC4100, TorA-mCherry reporter, fluorescence, single point; inhibition, % at 10 µM; 340,000 tested, 0.036% active; AID 488895, 2010;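 active means mean replicate inhibition at least 50% and at least half of replicates individually reaching 50%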;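 further: exported cargo escapes ClpAP degradation while cytoplasmic cargo is degraded and loses fluorescence; 0% = median of neutral control wells and 100% = median of NaSCN control wells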
phage Ecoli inh – growth loss of phage-infected E. coli, primary screen, RecBCD inhibitor project, absorbance, with phage, HTS; AID 651602, 2012; 360,000 tested, 0.26% active; inhibition, % at 11.9 µM; in the data active means inhibition above about 11%
AddAB inh – growth inhibition of E. coli expressing H. pylori AddAB, primary screen, AddAB inhibitor project, absorbance | 330,000 tested, 0.29% active | inhibition, % at 11.9 µM; in the data active means inhibition above about 12%;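 further: 0% = vehicle wells of infected cells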
RecBCD conf – growth loss of phage-infected RecBCD+ E. coli, confirmation, RecBCD inhibitor project, absorbance, E. coli V66, T4 gene 2 phage; shares compounds with phage Ecoli inh; E. coli V66 + T4 2- phage, growth OD; inhibition, % at 11.9 µM; 890 tested, 45% active; AID 651982, 2013;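 active means mean inhibition over triplicates exceeding the hit threshold derived in the original primary screen, cut at about 11% in these data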
Ecoli viability – E. coli viability inhibition, counter-screen for RecBCD inhibitor project, absorbance, high throughput; 890 tested, 29% active; absorbance (OD) growth; AID 651983, 2013; inhibition, % at 11.9 µM; shares compounds with phage Ecoli inh; in the data active means inhibition above about 20%;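 further: E. coli strain V66 grown with compound alone and no phage infection; 0% = bacteria with DMSO vehicle only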
AddAB counter – growth loss of phage-infected AddAB-carrying E. coli, confirmation, counter-screen for RecBCD inhibitor project, absorbance, E. coli V3065, T4 phage. shares compounds with phage Ecoli inh. E. coli expressing H. pylori AddAB + T4 phage, OD growth; gene 2 mutant T4, recBCD-deleted host. inhibition, % at 11.9 µM. 890 tested, 45% active. AID 651984, 2013;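 active means mean inhibition above the solvent-only control wells' mean plus 3 SD, cut at about 22% in these data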;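 further: higher means less bacterial growth from phage killing when AddAB is blocked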
An asterisk follows results filed as active. Sampled rows, rich in hits. Any-hit rate of the full collection: about 0.79%.

`Cn1ccsc1=NC(=O)c1ccc([N+](=O)[O-])o1` gave AI-2 QS mod -86*, E coli growth-1 99*, E coli growth-2 0.062*, Tat transport 12, phage Ecoli inh 100*, AddAB inh 99*, RecBCD conf 99*, Ecoli viability 101* and AddAB counter 101*.
For Cc1cn(C2CCC(CO)O2)c(=O)[nH]c1=O (configuration not stated) the results were AI-2 QS mod 8, E coli growth-2 0.56, Tat transport -1, phage Ecoli inh 24*, RecBCD conf 20*, Ecoli viability 12 and AddAB counter 60*.
`CCOC(=O)C1=CCC(c2cc3cc(OC)ccc3n2C)N(S(=O)(=O)c2ccc(C)cc2)C1C(=O)OCC` (configuration not stated) gave E coli growth-2 0.75.
`CC(=NNS(=O)(=O)c1cc(C)ccc1C)c1ccncc1` gave E coli growth-2 0.67.
For O=C(COc1ccccc1)NC1C(=O)N2C(C(=O)O)=C(Cl)CSC12 (configuration not stated) the results were AI-2 QS mod 21, E coli growth-1 2, E coli growth-2 0.69, Tat transport 0, phage Ecoli inh 1 and AddAB inh 3.
Screening C=CCC(CC(=O)NC(CO)Cc1ccccc1)C(=O)NC(COC(=O)C(CC=C)Cc1ccc(F)cc1)Cc1c[nH]c2ccccc12 (configuration not stated) returned E coli growth-2 0.75.
For COC(=O)Cn1cc(C(=O)c2ccco2)c2ccccc21 the results were AI-2 QS mod 43, E coli growth-1 -1, E coli growth-2 0.71, Tat transport -3, phage Ecoli inh 1 and AddAB inh 0.
COC(=O)C1C[C@]2(Br)c3ccccc3N(S(=O)(=O)c3ccccc3)C2N1C(=O)OC (some centres not stated) was read as E coli growth-2 0.68.
For N#CCCn1cc(C=NNC(N)=S)c(-c2ccc(Br)cc2)n1 the results were E coli growth-2 0.68.
For Cc1ccc(/C=C/C(=O)c2c(C)nc3ccccn23)cc1 the results were AI-2 QS mod -4, E coli growth-1 2, E coli growth-2 0.68, Tat transport -1, phage Ecoli inh 12*, AddAB inh 2, RecBCD conf -2, Ecoli viability -3 and AddAB counter 1.
`Cc1cc(C(=O)NNC(=O)CCCOc2ccccc2)c(C)o1` gave AI-2 QS mod 11, E coli growth-1 -1, E coli growth-2 0.62, Tat transport -6, phage Ecoli inh -1 and AddAB inh -1.
Oc1ccc(/C=N/N=C(c2ccccc2)c2ccccc2)c(O)c1O was read as E coli growth-1 5, Tat transport 1, phage Ecoli inh 14*, AddAB inh 6, RecBCD conf 2, Ecoli viability 4 and AddAB counter 5.
Screening N#CCCN(C(=O)COC(=O)C1=NNC(=O)CC1)c1ccccc1 returned AI-2 QS mod 18, E coli growth-1 0, E coli growth-2 0.61, Tat transport -5, phage Ecoli inh 11*, AddAB inh 1, RecBCD conf -2, Ecoli viability -3 and AddAB counter -5.
For COC(=O)C=Cc1ccc2c(c1)S(=O)(=O)N(Cc1ccc(OC)cc1)C2CC(=O)OC (configuration not stated) the results were E coli growth-2 0.67.
For O=C(c1ccc(NC2=NC3CS(=O)(=O)CC3S2)cc1)N1CCN(Cc2ccccc2)CC1 (configuration not stated) the results were AI-2 QS mod 13, E coli growth-1 -1, E coli growth-2 0.71, Tat transport 1, phage Ecoli inh 13*, AddAB inh -3, RecBCD conf -3, Ecoli viability -3 and AddAB counter 0.
For CCSCCc1nnc(NC(=O)Nc2cccc(C(F)(F)F)c2)s1 the results were AI-2 QS mod 2, E coli growth-1 5, E coli growth-2 0.69, Tat transport -8, phage Ecoli inh 11*, AddAB inh 5, RecBCD conf 4, Ecoli viability 7 and AddAB counter 5.
`CC(NC(=O)Nc1cccc([N+](=O)[O-])c1)(C(F)(F)F)C(F)(F)F` gave AI-2 QS mod 18, E coli growth-1 0, E coli growth-2 0.63, Tat transport -11, phage Ecoli inh 14*, AddAB inh 4, RecBCD conf 7, Ecoli viability 7 and AddAB counter 6.
For O=C(/C=C/c1ccccc1Cl)NNC(=O)c1cccs1 the results were AI-2 QS mod 8, E coli growth-1 1, E coli growth-2 0.58, Tat transport 3, phage Ecoli inh 2 and AddAB inh 2.
O=C(N/N=C/c1ccc(O)cc1O)c1ccc(NC(=O)C2CCCCC2)cc1 was read as AI-2 QS mod -46, E coli growth-1 29*, Tat transport -15, phage Ecoli inh 23*, AddAB inh 24*, RecBCD conf 14*, Ecoli viability 18 and AddAB counter 18.
Screening CCS(=O)(=O)NCCc1csc(-c2cccnc2)n1 returned AI-2 QS mod 6, E coli growth-1 1, E coli growth-2 0.7, Tat transport 0, phage Ecoli inh 97*, AddAB inh -3, RecBCD conf -3, Ecoli viability -3 and AddAB counter 3.
Screening O=C(COC(=O)/C=C/c1ccccc1)NCCC1=CCCCC1 returned AI-2 QS mod 11, E coli growth-1 -3, E coli growth-2 0.69, Tat transport 2, phage Ecoli inh 6 and AddAB inh 1.
For Cc1cccc(NC(=O)NNC(=O)c2ccc3ccccc3c2O)c1 the results were AI-2 QS mod 11, E coli growth-2 0.7, Tat transport -6 and phage Ecoli inh 11.
Screening O=[N+]([O-])c1ccc(-c2nc(Cl)c3c(n2)CCCC3)o1 returned phage Ecoli inh 97*, RecBCD conf 76*, Ecoli viability 97* and AddAB counter 100*.
